Results from PubChem BioAssay (NCI).
About 83,000 compounds went through this panel and 20% of them were active in at least one assay; those are over-represented in the sample as a whole.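 Growth was measured after 48 h exposure to one concentration of compound in 96-well plates. Values under 10 count as active.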 Values without a mark were called inactive.

Each compound was assayed on NCI-H322M lung (assay: NCI-60 one-dose screen, 48 h (100 = growth as untreated, 0 = no growth, -100 = all killed)). Conditions: 10 µM unless noted.
Experimental: Growth inhibition of the NCI-H322M human Non-Small Cell Lung tumor cell line is measured as a screen for anti-cancer activity. Cells are grown in 96 well plates and exposed to the test compound for 48 hours. Compounds are tested at a single concentration, which is 10^-5 M for most compounds. The reported endpoint is percent growth (GI% or GIPRCNT), where numbers from 0 - 100% represent growth inhibition, and numbers from -100% - 0 represent cell death. For example, a value of 40 represents 60% growth inhibition. A value of 0 means no net growth occurred over the course of the experiment. A value of -40 indicates 40% of cells at the beginning of the experiment died by the end of the experiment. A value of -100 means all cells are dead at the end of the experiment.
NCI-60 Human Tumor Cell Lines Screen was performed using the standard one-dose NCI protocol, which is described in more detail at https://dtp.cancer.gov/discovery_development/nci-60/default.htm.
Compounds with GIPRCNT values below 10 were considered active. Activity score was based on GIPRCNT using the following formula: […]
Score is 0 for GIPRCNT values of 100 or above, 50 for GIPRCNT values of 0, and 100 for GIPRCNT values of -100.
Compound `Nc1ccn(C2OC(CO)C(O)C2F)c(=O)n1` (stereo not given) has a growth of 107%. Work on `Nc1ccc(F)cc1F` yielded a growth of 97.4%. For `CCCCCCCCCCCCCC/C=C\C(CC(=O)O)C(=O)O` (stereo not given), the growth was 117%. `NC(=O)NCCO` gave a growth of 109%. For `CC(=O)C[n+]1ccc(C)cc1Sc1ccccc1C`, the growth was 102%. In the case of `O=C(c1cccc(C(=O)c2ccc3c4c(cccc24)C(=O)N(c2ccccc2)C3=O)c1)c1ccc2c3c(cccc13)C(=O)N(c1ccccc1)C2=O`, the growth is reported as 113%. In the case of `C(=C\c1ccncc1)/c1ccncc1`, the growth is reported as 90.8%. `O=C(O)c1ccc([N+](=O)[O-])cc1S(=O)(=O)O` was tested, and the growth was 113%. In the case of `O=C1C=C(c2ccccc2)C(O)(c2ccccc2)C1` (stereo not given), the growth is reported as 106%. `Cc1ccc(S(=O)(=O)NC(=O)NCCSSCCNC(=O)NS(=O)(=O)c2ccc(C)cc2)cc1` gave a growth of 101%. With `C/C(=N\Nc1ccc([N+](=O)[O-])cc1[N+](=O)[O-])c1ccc(Br)cc1` the growth was 106%. For `CCC(=O)Oc1c(C)cc(O)c2ccccc12`, the growth was 87.4%. Work on `NNC(=O)CCCCl` yielded a growth of 107%. `Cc1ccc2nc(N)nnc2c1` gave a growth of 112%. Work on `COC1OC(C(O)C(O)CO)C(O)C(O)C1O` (stereo not given) yielded a growth of 98.1%. For `CCOC(=O)CNC(=O)Sc1ccc(C(C)(C)C)cc1`, the growth was 79.6%. `CCOC(=O)N[C@H]1CCc2cc(OC)c(OC)c(OC)c2-c2ccc(SC)c(=O)cc21` was tested, and the growth was 30.7%. `Cc1cc(CC(=O)NCCO)n(CCO)c(=O)c1` was tested, and the growth was 103%. Work on `CC(=O)Nc1ccc(O)c(C)c1` yielded a growth of 100%. `O=C1Nc2ccccc2/C1=C\c1ccccc1O` gave a growth of 80.5%. With `Cc1cc(C(=O)NN)c(C#N)c(=O)[nH]1` the growth was 110%. In the case of `Nc1cc2ccccc2c(O)c1O`, the growth is reported as 89.1%. In the case of `Clc1ccc(-c2noc(/C=C\c3ccccc3)n2)cc1`, the growth is reported as 87.1%. `Cn1c2ccccc2c2nnc(NCCCCO)nc21` was tested, and the growth was 99.3%. For `Clc1ccc(/C=C/c2ccccn2)cc1`, the growth was 107%. With `CSc1cnc2ccccc2n1` the growth was 94.4%. With `C1Cc2onc(-c3noc4c3CCC4)c2C1` the growth was 103%. `CCCCOC(=O)c1ccccc1O` was tested, and the growth was 112%. `COC(c1ccc2c(c1)OCO2)C(C)Br` (stereo not given) gave a growth of 100%. In the case of `COC1C(=O)CCC2(CO2)C1(O)C1(C)OC1CCC(C)C` (stereo not given), the growth is reported as 76.8%. `CC(=O)c1cccs1` showed a growth of 97.7%. Work on `CNc1ccccc1C(=O)N/N=C/C=C/c1ccccc1` yielded a growth of 30.8%. `CCOC(=O)c1c(C)[nH]c(C)c1C=O` was tested, and the growth was 102%. With `O=[N+]([O-])c1c(O)c(CNCCCO)cc(CNCCCO)c1O` the growth was 99.5%. `NCC(O)C(O)C(O)C(O)CO` (stereo not given) was tested, and the growth was 100%. In the case of `CC(=O)OC(C)c1cccc(C#N)c1` (stereo not given), the growth is reported as 104%. `CC(c1ccccc1)N1C(=O)CSC1=S` (stereo not given) gave a growth of 74.9%. Compound `CCOC(=O)/C(C#N)=C\c1c[nH]c2ccccc12` has a growth of 110%. Work on `CC1=CC(=Nc2ccc(N(C)C)cc2)C=C(C)C1=O` yielded a growth of 95.8%. With `CC(C)C(C)(C)C(=O)C(C)(C)C(C)(C)C` the growth was 97.9%.
